Hits are enriched below; roughly 18% of the tested compounds scored in any of these assays.
LDHA block: blocks human lactate dehydrogenase A | purified LDHA, NADH/diaphorase-resazurin fluorescence; stronger effect = lower value | activity change, % (values are at about 110 or 230 µM) | 480,000 compounds, 0.15% hits | AID 1347041; in the data active = activity change below about -30%; inconclusive = mostly about -25% to -30%;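 also: plate controls were DMSO wells for no effect and wells without enzyme for full effect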
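Enzyme activity of human lactate dehydrogenase 5 (2 nM; 0.06 mM NADH, 0.2 mM pyruvate, 5 min, RT) is measured via a resazurin/diaphorase fluorescence readout of residual NADH.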
TDP1 cell CPT: growth inhibition of DT40 Tdp1-/-;hTDP1 cells with camptothecin (screen for TDP1 inhibitors). chicken DT40 Tdp1-/-;hTDP1 cells + 20 nM CPT, ATP luminescence, 48 h. Potency, µM (top dose mostly 46.2 µM), inactives show top-dose activity change, negative = growth inhibition, actives largely listed as inhibitors. 420,000 compounds, 12% hits; also: potency is read from the fitted curve at half-maximal effect; nearly all actives have a fitted effect of over 55% in size
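Chicken DT40 Tdp1-/- cells stably complemented with human TDP1 were seeded at 400 cells/well in medium containing 20 nM camptothecin, exposed to pin-transferred compounds, and grown at 37 °C for at least 48 hr. Viability was read as ATP luminescence.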
VP16 counter: inhibits Gal4-VP16 luciferase reporter, ROR gamma counter-screen; Drosophila S2 Gal4-VP16 UAS-luciferase, luminescence, 20 h; Potency, µM (highest dose often 53.6 µM), inactives show at the highest dose activity, negative = inhibition, most hits filed as inhibitors; 310,000 compounds, 3.5% hits;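 also: Gal4-VP16 expression switched on by copper sulfate through the metallothionein promoter; potency is read from the fitted curve at half-maximal effect; nearly all actives have a fitted effect of over 50% in size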
IL1B secr inh: inflammasome signaling inhibition, IL-1 beta readout; THP-1 LPS/ATP IL-1B secretion, AlphaLISA, 16 h; stronger effect = lower value; activity change, % at 57.5 µM; 360,000 compounds, 4.7% hits; in the data active = activity change below about -50%; inconclusive = mostly about -30% to -49%
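Secreted IL-1B measured by AlphaLISA bead assay after 16 h compound exposure of THP-1 cells; compounds (final up to 57.5 uM) added 1 h before LPS (250 ng/mL) and ATP (1.25 mM) stimulation; lower signal means less secretion.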
RORg inh: inhibitors of mouse ROR gamma transcriptional activity; P51450; Drosophila S2 Gal4-RORgamma UAS-luciferase reporter, 20 h; Potency, µM (series often up to 53.6 µM), inactives show top-dose activity change, negative = inhibition, usual class: inhibitors; 310,000 compounds, 5.4% hits; also: potency is read from the fitted curve at half-maximal effect; nearly all actives have a fitted effect of over 60% in size
Target sequence (P51450 whole entry, looked up, the tested form may be a part): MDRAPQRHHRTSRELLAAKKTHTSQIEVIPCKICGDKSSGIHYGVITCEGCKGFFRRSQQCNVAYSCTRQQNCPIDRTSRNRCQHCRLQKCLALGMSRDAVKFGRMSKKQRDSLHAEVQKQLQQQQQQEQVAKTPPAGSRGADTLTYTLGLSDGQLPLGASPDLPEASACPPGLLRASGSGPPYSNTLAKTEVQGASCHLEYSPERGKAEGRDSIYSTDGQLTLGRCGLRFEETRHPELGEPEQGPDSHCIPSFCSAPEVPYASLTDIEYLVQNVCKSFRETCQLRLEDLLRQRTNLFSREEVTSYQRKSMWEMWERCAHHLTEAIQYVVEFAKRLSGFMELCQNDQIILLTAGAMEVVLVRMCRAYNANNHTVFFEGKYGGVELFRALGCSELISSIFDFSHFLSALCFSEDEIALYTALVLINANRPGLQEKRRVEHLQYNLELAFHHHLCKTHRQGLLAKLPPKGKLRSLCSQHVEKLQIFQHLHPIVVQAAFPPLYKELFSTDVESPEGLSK
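Using a luciferase readout, inhibitors were identified by reduced reporter activity in Drosophila cells coexpressing a copper-inducible Gal4–ROR gamma fusion and UAS-driven Photinus luciferase, incubated 20 hr after 700 uM copper sulfate.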
DT40 TDP1 no CPT: qHTS for Inhibitors of human tyrosyl-DNA phosphodiesterase 1 (TDP1): qHTS in cells in absence of CPT; DT40 Tdp1-/- hTDP1 cells, no CPT, ATP luminescence, 48 h; Potency, µM (series often up to 46.2 µM), for the others: at the top dose activity change, negative = growth inhibition, actives largely listed as inhibitors; 420,000 compounds, 15% hits; also: potency is read from the fitted curve at half-maximal effect; nearly all actives have a fitted effect of over 55% in size
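Stably hTDP1-transfected Tdp1-null chicken DT40 cells were treated with library compounds minus camptothecin and grown for at least 48 hr at 37 °C, after which cellular ATP was quantified by luminescence.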
An asterisk follows results filed as active; ! = not confirmed by another sample; [ ] = remark or other dose. Unless noted, calls follow the shape of the dose curve; as a rule, active = well fitted curve in the direction sought with a large enough effect; inconclusive = small, poorly fitted or top-dose-only effect, or another doubt; inactive = no such curve, though single readings can be large; an effect the other way counts as inactive or inconclusive. Unless noted, % is scaled to controls: 0 for no effect and ±100 for the full control effect.

What do the screens show for `CCOC(=O)N(C)c1c(CC)nc2c(OCCOc3ccccc3)cccn12`?
LDHA block: 3; TDP1 cell CPT: inconclusive; IL1B secr inh: -15; DT40 TDP1 no CPT: 16µM*

What do the screens show for `COc1ccc(Br)cc1CNC12CC3CC(CC(C3)C1)C2`?
LDHA block: -3

What do the screens show for `COc1ccc(Cl)cc1NC(=O)CSc1nc(-c2ccccc2)c2ccccc2n1`?
LDHA block: 0; TDP1 cell CPT: 7.3µM*; DT40 TDP1 no CPT: 21µM*

What do the screens show for `Cc1cc(C(F)F)nn1Cc1nc2c3c4c(sc3ncn2n1)CC(C)CC4` (stereo unspecified)?
LDHA block: -3

What do the screens show for `CCCN1CNC(=S)N(c2ccccc2C)C1`?
LDHA block: -2; TDP1 cell CPT: -8%; VP16 counter: inconclusive; IL1B secr inh: -11; RORg inh: 11µM*; DT40 TDP1 no CPT: inconclusive

What do the screens show for `COc1cc(-c2nc3c4ccccc4nc(=S)n3[nH]2)cc(OC)c1OC`?
LDHA block: -5; TDP1 cell CPT: inconclusive; VP16 counter: 1.4µM*; IL1B secr inh: 22; RORg inh: 1.4µM*; DT40 TDP1 no CPT: inconclusive

How did CCCN1C(=O)c2[nH]nc(-c3c(C)cc(C)cc3O)c2C1c1ccc(OC)cc1 (stereo unspecified) do in these assays?
LDHA block: 6

How did Cc1ccc(-c2nc3ccccc3n2CCNC(=O)NCC(C)C)cc1 do in these assays?
LDHA block: -6

What do the screens show for `O=C(CN(c1ccccc1)S(=O)(=O)c1ccccc1)NCC1CCCO1` (stereo unspecified)?
LDHA block: -1

How did COc1cc(NC(=O)c2cc3c(C)nc4ccccc4c3o2)cc(OC)c1OC do in these assays?
LDHA block: -4; TDP1 cell CPT: 8.2µM*; VP16 counter: -2%; IL1B secr inh: -21; RORg inh: -9%; DT40 TDP1 no CPT: 12µM*

Results for CC(C)(C)C(=O)NC(=S)Nc1ccc(C(F)(F)F)cc1 ?
LDHA block: -11; TDP1 cell CPT: 6%; VP16 counter: inconclusive; IL1B secr inh: 18; RORg inh: 4.5µM*; DT40 TDP1 no CPT: inconclusive

How did CC(C)Cc1ccc(S(=O)(=O)Nc2ccc3[nH]c(=O)[nH]c3c2)cc1 do in these assays?
LDHA block: 1; TDP1 cell CPT: 16µM*!; VP16 counter: -17%; IL1B secr inh: 9; RORg inh: inconclusive; DT40 TDP1 no CPT: 26µM*

What do the screens show for `CC(C)=CC1C(C(=O)NCC(C)(C)N2CCOCC2)C1(C)C` (stereo unspecified)?
LDHA block: 14

Results for O=C(N/N=C/c1ccc([N+](=O)[O-])o1)c1ccccc1NS(=O)(=O)c1cccs1 ?
LDHA block: 5; TDP1 cell CPT: inconclusive; VP16 counter: -10%; IL1B secr inh: -12; RORg inh: -22%; DT40 TDP1 no CPT: inconclusive

Results for Cc1cccc(NC(=O)c2cc3c([nH]c4ccccc43)c(C)n2)c1C ?
LDHA block: -5; TDP1 cell CPT: 6.5µM*; VP16 counter: -2%; IL1B secr inh: -1; RORg inh: inconclusive; DT40 TDP1 no CPT: inconclusive

What do the screens show for `S=C1CSc2ccccc2N1`?
LDHA block: -15; TDP1 cell CPT: -1%; VP16 counter: 7.9µM*; IL1B secr inh: 2; RORg inh: 3.5µM*; DT40 TDP1 no CPT: inconclusive

What do the screens show for `C=CCn1c(=N)n(CC(=O)c2ccc(Cl)cc2)c2ccccc21`?
LDHA block: -3; TDP1 cell CPT: 9.2µM*; VP16 counter: 9%; IL1B secr inh: -90*; RORg inh: inconclusive; DT40 TDP1 no CPT: inconclusive

How did C/C=C\C(=O)Nc1cccc(C2=NOC3(C2)C[C@@H](C(N)=O)N(C(=O)CC(c2ccccc2)c2ccccc2)C3)c1 (stereo partly specified) do in these assays?
LDHA block: 0; TDP1 cell CPT: inconclusive; VP16 counter: 7%; IL1B secr inh: -23; RORg inh: inconclusive; DT40 TDP1 no CPT: 16µM*

What do the screens show for `CSc1nnc(-c2cc3c(-c4ccccc4)nn(C)c3s2)n1C`?
LDHA block: -2; TDP1 cell CPT: inconclusive; VP16 counter: -11%; IL1B secr inh: inconclusive; RORg inh: -2%; DT40 TDP1 no CPT: 23µM*

How did CCC(C)c1ccc(NC(=O)N2CCN(Cc3ccc(Cl)s3)CC2)cc1 (stereo unspecified) do in these assays?
LDHA block: -1

Results for CC1CCN(c2nc3c(c(=O)n(Cc4ccccc4)c(=O)n3C)n2C)CC1 ?
LDHA block: -12

How did CCOc1ccc(NC(=O)Cn2cc(C(=O)CC)c3ccccc32)cc1 do in these assays?
LDHA block: -2; TDP1 cell CPT: 13µM*; VP16 counter: -4%; IL1B secr inh: 15; RORg inh: -19%; DT40 TDP1 no CPT: 26µM*

How did CCCCN(C)C(=O)CN1C(=O)c2cccnc2Oc2ccc(Cl)cc21 do in these assays?
LDHA block: -25; TDP1 cell CPT: -27%; DT40 TDP1 no CPT: inconclusive

What do the screens show for `CN1CCN(S(=O)(=O)c2cccc(C(=O)Nc3sc4c(c3-c3nc5ccccc5[nH]3)CCCC4)c2)CC1`?
LDHA block: 0; TDP1 cell CPT: 15µM*; VP16 counter: -3%; IL1B secr inh: 42; RORg inh: -10%; DT40 TDP1 no CPT: 13µM*

How did COc1ccc(NC(=S)Nc2ccc3nsnc3c2)cc1 do in these assays?
LDHA block: 31; TDP1 cell CPT: 6.5µM*; VP16 counter: 5.6µM*; IL1B secr inh: -4; RORg inh: 10µM*; DT40 TDP1 no CPT: 18µM*

What do the screens show for `CCN(CC)S(=O)(=O)c1ccc2oc(Nc3ccc(OC)cc3OC)nc2c1`?
LDHA block: -4; TDP1 cell CPT: inconclusive; VP16 counter: 11%; IL1B secr inh: 25; RORg inh: -4%; DT40 TDP1 no CPT: 18µM*

Screens: PubChem BioAssay, National Center for Advancing Translational Sciences (NCATS)
